Measurements taken from the supplement of paper PMC8728848.
This is one part of a sample in which the strongest signals are shown more often than they occur.

Assays:
Test in all cases: glycan array binding signal (z-score within array); higher = stronger binding
Conditions in all cases: glycan notation: IUPAC condensed, linker removed
Fuc(a1-2)Gal(b1-3)GlcNAc = molecular target: Fuc(a1-2)Gal(b1-3)GlcNAc
How it was run: (§1)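 Arrays were curated from the Consortium for Functional Glycomics database, 3228 in total, and kept only where the protein sequence was available. Binding is expressed as a within-array Z-score. This score was averaged across arrays of the same protein sequence at different concentrations or buffers and across linkers, and negative values can be read as non-binding.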

[1] = molecular target: Fuc(a1-2)Gal(b1-3)[Fuc(a1-4)]GlcNAc(b1-3)[Gal(b1-4)GlcNAc(b1-6)]Gal(b1-4)Glc
How it was run: as §1

[2] = molecular target: Fuc(a1-2)Gal(b1-4)GlcNAc(b1-6)GalNAc
How it was run: as §1

[3] = molecular target: Fuc(a1-2)Gal(b1-4)[Fuc(a1-3)]GlcNAc
How it was run: as §1

[4] = molecular target: Fuc(a1-2)Gal(b1-4)[Fuc(a1-3)]GlcNAc(b1-2)Man(a1-3)[Fuc(a1-2)Gal(b1-4)[Fuc(a1-3)]GlcNAc(b1-2)Man(a1-6)]Man(b1-4)GlcNAc(b1-4)[Fuc(a1-6)]GlcNAc
How it was run: as §1

[5] = molecular target: Fuc(a1-2)Gal(b1-4)[Fuc(a1-3)]GlcNAc(b1-3)Gal(b1-4)[Fuc(a1-3)]GlcNAc
How it was run: as §1

[6] = molecular target: Fuc(a1-2)Gal3S(b1-4)GlcNAc
How it was run: as §1

Fuc(a1-2)[Gal(a1-3)]Gal = molecular target: Fuc(a1-2)[Gal(a1-3)]Gal
How it was run: as §1

[7] = molecular target: Fuc(a1-2)[Gal(a1-3)]Gal(b1-4)GlcNAc(b1-2)Man(a1-3)[Fuc(a1-2)[Gal(a1-3)]Gal(b1-4)GlcNAc(b1-2)Man(a1-6)]Man(b1-4)GlcNAc(b1-4)[Fuc(a1-6)]GlcNAc
How it was run: as §1

[8] = molecular target: Fuc(a1-2)[GalNAc(a1-3)]Gal(b1-3)GalNAc(b1-3)Gal(a1-4)Gal(b1-4)Glc
How it was run: as §1

[9] = molecular target: Fuc(a1-2)[GalNAc(a1-3)]Gal(b1-3)GlcNAc(b1-2)Man(a1-3)[Fuc(a1-2)[GalNAc(a1-3)]Gal(b1-3)GlcNAc(b1-2)Man(a1-6)]Man(b1-4)GlcNAc(b1-4)[Fuc(a1-6)]GlcNAc
How it was run: as §1

[10] = molecular target: Fuc(a1-2)[GalNAc(a1-3)]Gal(b1-4)[Fuc(a1-3)]GlcNAc
How it was run: as §1

[11] = molecular target: Fuc(a1-2)[GalNAc(a1-3)]Gal(b1-4)[Fuc(a1-3)]GlcNAc(b1-3)GalNAc
How it was run: as §1

[12] = molecular target: Fuc(a1-3)[GalNAc(b1-4)]GlcNAc6S
How it was run: as §1

Gal(a1-3)Gal(b1-4)Glc = molecular target: Gal(a1-3)Gal(b1-4)Glc
How it was run: as §1

Gal(a1-3)GalNAc = molecular target: Gal(a1-3)GalNAc
How it was run: as §1

[13] = molecular target: Gal(a1-3)[Gal(a1-4)]Gal(b1-4)GlcNAc
How it was run: as §1

Gal(a1-4)Gal(b1-4)Glc = molecular target: Gal(a1-4)Gal(b1-4)Glc
How it was run: as §1

[14] = molecular target: Gal(a1-4)Gal(b1-4)GlcNAc(b1-3)Gal(b1-4)Glc
How it was run: as §1

Gal(b1-3)GlcNAc = molecular target: Gal(b1-3)GlcNAc
How it was run: as §1

[15] = molecular target: Gal(b1-3)[Fuc(a1-4)]GlcNAc(b1-3)Gal(b1-3)[Fuc(a1-4)]GlcNAc
How it was run: as §1

[16] = molecular target: Gal(b1-4)GlcNAc(a1-6)Gal(b1-4)GlcNAc
How it was run: as §1

[17] = molecular target: Gal(b1-4)GlcNAc(b1-2)Man(a1-3)[Gal(b1-4)GlcNAc(b1-2)Man(a1-6)]Man(b1-4)GlcNAc(b1-4)GlcNAc
How it was run: as §1

[18] = molecular target: Gal(b1-4)GlcNAc(b1-2)[Gal(b1-4)GlcNAc(b1-6)]Man(a1-6)[GlcNAc(b1-4)][Gal(b1-4)GlcNAc(b1-2)[Gal(b1-4)GlcNAc(b1-4)]Man(a1-3)]Man(b1-4)GlcNAc(b1-4)[Fuc(a1-6)]GlcNAc
How it was run: as §1

[19] = molecular target: Gal(b1-4)GlcNAc(b1-3)Gal(b1-3)GlcNAc
How it was run: as §1

[20] = molecular target: Gal(b1-4)GlcNAc(b1-3)Gal(b1-4)GlcNAc(b1-2)[Gal(b1-4)GlcNAc(b1-3)Gal(b1-4)GlcNAc(b1-6)]Man(a1-6)[Gal(b1-4)GlcNAc(b1-3)Gal(b1-4)GlcNAc(b1-2)Man(a1-3)]Man(b1-4)GlcNAc(b1-4)[Fuc(a1-6)]GlcNAc
How it was run: as §1

Gal6S(b1-4)Glc = molecular target: Gal6S(b1-4)Glc
How it was run: as §1

[21] = molecular target: GalNAc(a1-3)GalNAc(b1-3)Gal(a1-4)Gal(b1-4)Glc
How it was run: as §1

[22] = molecular target: GalNAc(b1-3)Gal(a1-4)Gal(b1-4)GlcNAc
How it was run: as §1

[23] = molecular target: GalNAc(b1-3)Gal(a1-6)Gal(b1-4)Glc
How it was run: as §1

GalNAc(b1-3)GlcNAc = molecular target: GalNAc(b1-3)GlcNAc
How it was run: as §1

GalNAc(b1-4)GlcNAc = molecular target: GalNAc(b1-4)GlcNAc
How it was run: as §1

GalNAc4S6S(b1-4)GlcNAc = molecular target: GalNAc4S6S(b1-4)GlcNAc
How it was run: as §1

GlcA(b1-3)Gal = molecular target: GlcA(b1-3)Gal
How it was run: as §1

GlcA(b1-6)Gal = molecular target: GlcA(b1-6)Gal
How it was run: as §1

[24] = molecular target: GlcNAc(a1-4)Gal(b1-4)GlcNAc(b1-3)Gal(b1-4)Glc
How it was run: as §1

[25] = molecular target: GlcNAc(a1-4)Gal(b1-4)GlcNAc(b1-3)Gal(b1-4)[Fuc(a1-3)]GlcNAc(b1-3)Gal(b1-4)[Fuc(a1-3)]GlcNAc
How it was run: as §1

[26] = molecular target: GlcNAc(b1-3)Gal(b1-4)GlcNAc
How it was run: as §1

[27] = molecular target: GlcNAc(b1-3)Gal(b1-4)GlcNAc(b1-2)[GlcNAc(b1-3)Gal(b1-4)GlcNAc(b1-6)]Man(a1-6)[GlcNAc(b1-3)Gal(b1-4)GlcNAc(b1-2)Man(a1-3)]Man(b1-4)GlcNAc(b1-4)GlcNAc
How it was run: as §1

[28] = molecular target: Man(a1-2)Man(a1-6)[Man(a1-3)]Man(a1-6)[Man(a1-2)Man(a1-2)Man(a1-3)]Man
How it was run: as §1

[29] = molecular target: Neu5Ac(a2-3)Gal(b1-3)GlcNAc(b1-3)Gal(b1-3)GlcNAc
How it was run: as §1

[30] = molecular target: Neu5Ac(a2-3)Gal(b1-3)[Fuc(a1-4)]GlcNAc
How it was run: as §1

[31] = molecular target: Neu5Ac(a2-3)Gal(b1-4)GlcNAc(b1-2)Man(a1-3)[Neu5Ac(a2-6)Gal(b1-4)GlcNAc(b1-2)Man(a1-6)]Man(b1-4)GlcNAc(b1-4)GlcNAc
How it was run: as §1

[32] = molecular target: Neu5Ac(a2-3)Gal(b1-4)GlcNAc(b1-3)Gal(b1-4)GlcNAc(b1-6)[Gal(b1-3)]GalNAc
How it was run: as §1

[33] = molecular target: Neu5Ac(a2-3)Gal(b1-4)[Fuc(a1-3)]GlcNAc(b1-3)Gal
How it was run: as §1

[34] = molecular target: Neu5Ac(a2-3)Gal(b1-4)[Fuc(a1-3)]GlcNAc6S
How it was run: as §1

[35] = molecular target: Neu5Ac(a2-6)Gal(b1-4)GlcNAc(b1-2)[Neu5Ac(a2-6)Gal(b1-4)GlcNAc(b1-4)]Man(a1-3)[GlcNAc(b1-4)][Neu5Ac(a2-6)Gal(b1-4)GlcNAc(b1-2)[Neu5Ac(a2-6)Gal(b1-4)GlcNAc(b1-6)]Man(a1-6)]Man(b1-4)GlcNAc(b1-4)GlcNAc
How it was run: as §1

[36] = molecular target: Neu5Ac(a2-6)Gal(b1-4)GlcNAc(b1-3)Gal(b1-4)GlcNAc(b1-3)Gal(b1-4)GlcNAc(b1-2)Man(a1-3)[Neu5Ac(a2-6)Gal(b1-4)GlcNAc(b1-3)Gal(b1-4)GlcNAc(b1-3)Gal(b1-4)GlcNAc(b1-2)Man(a1-6)]GalNAc
How it was run: as §1

[37] = molecular target: Neu5Gc(a2-8)Neu5Gc(a2-3)Gal(b1-4)GlcNAc(b1-3)Gal(b1-4)GlcNAc
How it was run: as §1

B1: AT3G44510(29) (Arabidopsis thaliana), F4J341 (protein)
chain: MEEHLQGRIKLHDGRYLAYKERGVPKDDAKFTIVLVHGFGSSKDMNFNVSQELVNEIGIYFVLYDRAGYGESDPNPKRSLKSEAYDVQELADGLEIGSRFYLIGISMGSYTVWSCLKHIPQRLAGVAMVAPVVNFRWPSIPKSLMPKDYRREVAKWSVWIANYFPGLLQWLVTQNMFSTTSMLEKNPVYFNDQDIEVLKHIKGFPMLTKEKLRERGVFGTLRSDFLVAFGDWDFDPADLPDPSLSGPEKGSSSVHIWQGYEDKVMPFQLQRCLCRKLPWIRYHEVPKGGHLIVHYDGICDAILKSLLLGEDLPMYKPKAVITEPA
glycan array binding signal (z-score) (Fuc(a1-2)Gal(b1-3)GlcNAc): 0.123 | glycan array binding signal (z-score) [1]: 0.203 | glycan array binding signal (z-score) [2]: -0.731 | glycan array binding signal (z-score) [3]: -0.381 | glycan array binding signal (z-score) [4]: -0.458 | glycan array binding signal (z-score) [5]: -0.951 | glycan array binding signal (z-score) [6]: 3.33 | glycan array binding signal (z-score) (Fuc(a1-2)[Gal(a1-3)]Gal): 2.08 | glycan array binding signal (z-score) [7]: -0.079 | glycan array binding signal (z-score) [8]: -0.123 | glycan array binding signal (z-score) [9]: -0.313 | glycan array binding signal (z-score) [10]: -0.818 | glycan array binding signal (z-score) [11]: 6.03 | glycan array binding signal (z-score) [12]: -0.561 | glycan array binding signal (z-score) (Gal(a1-3)Gal(b1-4)Glc): -0.538 | glycan array binding signal (z-score) (Gal(a1-3)GalNAc): 2.52 | glycan array binding signal (z-score) [13]: 7.13 | glycan array binding signal (z-score) (Gal(a1-4)Gal(b1-4)Glc): 3.6 | glycan array binding signal (z-score) [14]: -0.481 | glycan array binding signal (z-score) (Gal(b1-3)GlcNAc): -0.484 | glycan array binding signal (z-score) [15]: -0.685 | glycan array binding signal (z-score) [16]: -0.378 | glycan array binding signal (z-score) [17]: -0.419 | glycan array binding signal (z-score) [18]: -0.121 | glycan array binding signal (z-score) [19]: -0.443 | glycan array binding signal (z-score) [20]: -0.519 | glycan array binding signal (z-score) (Gal6S(b1-4)Glc): -0.234 | glycan array binding signal (z-score) [21]: -0.476 | glycan array binding signal (z-score) [22]: 3.41 | glycan array binding signal (z-score) [23]: -0.353 | glycan array binding signal (z-score) (GalNAc(b1-3)GlcNAc): -0.421 | glycan array binding signal (z-score) (GalNAc(b1-4)GlcNAc): 9.27 | glycan array binding signal (z-score) (GalNAc4S6S(b1-4)GlcNAc): -0.488 | glycan array binding signal (z-score) (GlcA(b1-3)Gal): 1.18 | glycan array binding signal (z-score) (GlcA(b1-6)Gal): 0.079 | glycan array binding signal (z-score) [24]: 0.232 | glycan array binding signal (z-score) [25]: 1.31 | glycan array binding signal (z-score) [26]: 0.6 | glycan array binding signal (z-score) [27]: 2.5 | glycan array binding signal (z-score) [28]: -0.613 | glycan array binding signal (z-score) [29]: -0.556 | glycan array binding signal (z-score) [30]: -0.723 | glycan array binding signal (z-score) [31]: 2.04 | glycan array binding signal (z-score) [32]: -0.343 | glycan array binding signal (z-score) [33]: -0.706 | glycan array binding signal (z-score) [34]: 0.419 | glycan array binding signal (z-score) [35]: -0.785 | glycan array binding signal (z-score) [36]: 2.59 | glycan array binding signal (z-score) [37]: 0.206
